CYP2C9 inh = blocks human cytochrome P450 2C9 | P11712 | CYP2C9 Supersomes, luciferin-H conversion, luminescence | inhibition, % at 5 µM | 20% of 96,000 active;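 active means blocking of liver enzyme CYP2C9 beyond about 50% at 5 µM, limit read from the data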
CYP2C19 inh = human CYP2C19 inhibition; CYP2C19 Supersomes, luciferin-H EGE luminescence, 30 min; inhibition, % at 5 µM; 21% of 96,000 active; AID 778;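 active means CYP2C19 inhibition above a set limit at 5 µM in the primary screen, cut at about 50% in these data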;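 further: plate controls were negative control wells for no effect and 2.5 mM tranylcypromine positive control for full effect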
Target sequence (P33261 whole entry, looked up): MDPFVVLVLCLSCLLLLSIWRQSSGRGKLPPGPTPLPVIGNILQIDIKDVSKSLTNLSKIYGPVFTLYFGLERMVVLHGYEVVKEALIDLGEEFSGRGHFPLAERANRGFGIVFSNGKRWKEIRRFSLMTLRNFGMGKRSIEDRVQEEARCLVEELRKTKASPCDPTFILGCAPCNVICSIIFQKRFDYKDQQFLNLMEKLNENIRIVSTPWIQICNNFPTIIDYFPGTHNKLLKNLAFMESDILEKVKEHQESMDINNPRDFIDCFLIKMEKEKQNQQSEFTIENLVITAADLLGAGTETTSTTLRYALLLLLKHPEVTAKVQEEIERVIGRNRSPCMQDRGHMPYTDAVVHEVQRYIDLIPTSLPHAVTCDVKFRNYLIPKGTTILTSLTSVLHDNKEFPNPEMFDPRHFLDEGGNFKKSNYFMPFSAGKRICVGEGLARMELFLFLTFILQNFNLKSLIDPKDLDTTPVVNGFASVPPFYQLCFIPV
DAT uptake mod = human DAT dopamine uptake with cocaine, either direction; Q01959; LLC-PK1 hDAT cells, [14C]-dopamine uptake with cocaine IC80; actives deviate in either direction; B-score at 10 µM; 1.3% of 110,000 active; AID 449768;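 active means Z score or B-score, a plate-position-corrected score, falls beyond the plate's 99.7% confidence bounds, in either direction; inactive means both scores lie inside the 99.7% bounds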;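 further: scored against the spread of the other compound wells on the same plate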
CYP2C9 act = activators of human CYP2C9 | activation factor at 5 µM | recombinant CYP2C9, luciferin-H conversion, luminescence; hits give high values; factor 1 = untreated enzyme, 0 = blocked | 1.4% of 96,000 active | P11712;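 active means activation factor of 2 or more for CYP2C9 at a 5 µM dose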;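 further: 0 = sulfaphenazole-blocked wells and 1 = vehicle-only wells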
CYP2C19 act = cytochrome P450 2C19 (human) activation; activation factor at 5 µM; P33261; recombinant CYP2C19, luciferin-H EGE luminescence; hits give high values; 0 = fully inhibited enzyme, 1 = untreated enzyme; AID 1025; 96,000 tested, under 10 active;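 active means activation factor of at least 2 at 5 µM in the primary screen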;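 further: 0 = wells with 2.5 mM tranylcypromine and 1 = vehicle-only wells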
D1 mod = allosterically modulates the human D1 dopamine receptor | B-score at 10 µM | HEK293 D1, CRE-luciferase, dopamine EC30 potentiation; actives deviate in either direction | 5.9% of 58,000 active;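 active means luminescence count or its row- and column-corrected plate score outside the 99.7% band of the plate's sample wells, on either side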
Active calls of the source: *; / = no result given. Hits are enriched below; roughly 28% of the tested compounds scored in any of these assays.

SMILES	CYP2C9 inh	CYP2C19 inh	DAT uptake mod	CYP2C9 act	CYP2C19 act	D1 mod
COc1ccc(C2C(C(=O)N3CCCC3)CC(=O)N2c2ccc(OC)cc2)cc1 (stereo not drawn)	4.7	9.9	0.855	1	0.9	0.175
CCC(C)(C)n1nnnc1CN1CCC(O)(c2cccc(C(F)(F)F)c2)CC1	/	/	-0.446	/	/	/
CO/N=C(/CNC(=O)c1ccc(F)cc1)c1ccc(Cl)cc1	64.2*	85.5*	/	0.4	0.1	/
COc1ccc(N2CCN(C(=O)CN(c3cccc(Br)c3)S(C)(=O)=O)CC2)cc1	-29.1	5.1	0.838	1.3	0.9	0.74
COc1ccc(-c2n[nH]c(C)c2-c2ccc(Cl)cc2)c(O)c1	47.5	63.3*	0.255	0.5	0.4	/
COc1cc(OC)cc(C(=O)NCCCN2CCOCC2)c1	/	/	-0.153	/	/	/
Cc1ccc(SCCNC(=O)CN2C(=O)c3ccccc3S2(=O)=O)cc1	79.3*	61.3*	0.688	0.2	0.4	1.42
COc1ccccc1NC(=O)CSC(N)=O	20.8	30.3	0.238	0.8	0.7	/
CCOc1ccc(NC(=O)CCN2CCN(S(=O)(=O)c3ccc(OC)cc3)CC2)cc1	53.2*	45.9	0.135	0.5	0.5	/
CC1CCN(C(=O)CSc2ccc3nnc(-c4ccc(F)cc4)n3n2)CC1	/	/	/	/	/	-0.107
C=CCSC1=C(C#N)C(c2ccccc2Cl)CC(=O)N1 (stereo not drawn)	49.8	73.0*	1.73	0.5	0.3	0.62
CCOc1cc(C(=S)N2CCOCC2)ccc1OS(=O)(=O)c1ccc(NC(C)=O)cc1	61.2*	71.2*	-0.291	0.4	0.3	/
N#C/C(=C\c1cc(Cl)cc(Cl)c1O)C(=O)NC1CCCCC1	-18.3	0.3	-0.0869	1.2	1	/
O=C(Nc1ccc(NC(=O)c2ccco2)nc1)c1ccccn1	1.4	18.7	0.213	1	0.8	-4.1*
COc1ccc(S(=O)(=O)N2CCN(c3cccc(C)c3C)CC2)cc1	87.5*	96.9*	-0.348	0.1	0	0.48
CCOC(=O)CN(C(=O)CSc1nnc(COc2ccc(OC)cc2)n1C)c1ccccc1	35.1	-7.8	-0.129	0.6	1.1	/
Cc1ccc(S(=O)(=O)Cc2ccc(C(=O)NCc3cccs3)o2)cc1	72.2*	29.0	1.82	0.3	0.7	/
Cc1ccc(OC(C)C)c(CN(CCO)CCO)c1	-4.5	-0.1	0.0172	1	1	/
CCOC(=O)c1nnc(-c2ccc(C)cc2)nc1Oc1ccc(Cl)cc1Cl	39.4	33.4	-2.69*	0.6	0.7	/
CCCCOCP(=O)(CCCC)COCCCC	0.2	13.1	0.23	1	0.9	0.548
CCn1cc(C(=O)NCc2ccc(C)o2)c2cc(OC)c(OC)cc2c1=O	12.9	0.1	-0.568	0.9	1	-6.32*
COc1ccc(NC(=O)N(Cc2ccc(C)cc2)Cc2cccnc2)c(OC)c1	90.0*	97.4*	0.217	0.1	0	/
COc1cc(-c2nnc(SCC(=O)/C(C#N)=C(\C)N)o2)cc(OC)c1OC	40.7	23.5	-1.18	0.6	0.8	/
O=C1c2ccccc2C(O)N1c1ccc(Cl)cc1 (stereo not drawn)	-9.8	7.0	-0.47	1.1	0.9	-0.432
CCc1cc(C)cc(OCCNC(=O)c2cncc(Br)c2)c1	23.1	71.6*	0.971	0.8	0.3	/
SMILES	CYP2C9 inh	CYP2C19 inh	DAT uptake mod	CYP2C9 act	CYP2C19 act	D1 mod
CCc1cccc(NC(=O)Cn2c(=O)oc3cc(S(=O)(=O)N4CCOCC4)ccc32)c1	38.4	12.0	0.924	0.6	0.9	/
CC(=O)c1ccc(OCCCC(=O)OCC(=O)N2CCN(c3ccccc3)CC2)cc1	15.6	14.0	0.241	0.8	0.9	-0.0725
CC(C(=O)Nc1cccnc1)N1C(=O)C2C3C=CC(C3)C2C1=O (stereo not drawn)	-0.4	3.5	0.00511	1	1	0.469
O=C(O)CCC(=O)Nc1ccc(S(=O)(=O)N2CCCC2)cc1	24.3	50.5*	-0.0157	0.8	0.5	/
COc1cc(C2Nc3cc(Cl)c(S(N)(=O)=O)cc3S(=O)(=O)N2)cc(OC)c1OC (stereo not drawn)	-16.4	3.2	0.361	1.2	1	0.939
O=c1cc(CSc2nc3ccccc3[nH]2)c2ccccc2[nH]1	38.0	34.2	-0.0391	0.6	0.7	/
CC1CC(C)CN(C(=O)c2ccncc2)C1 (stereo not drawn)	19.1	21.1	-0.555	0.8	0.8	/
Cc1cc2c(nn1)CCC/C2=N\O	-13.6	-10.0	0.445	1.1	1.1	0.0782
O=C(CCN1Cc2ccccc2C1)c1ccc2c(c1)OCCO2	51.5*	47.8	-0.836	0.5	0.5	-0.742
O=C(c1ccco1)N1CCN(C(=O)c2nn3cccnc3c2Cl)CC1	-5.3	-5.2	0.37	1.1	1.1	/
CCCOc1ccccc1C(=O)N(Cc1cccs1)C1CCS(=O)(=O)C1 (stereo not drawn)	4.3	6.3	-0.0213	1	0.9	-0.474
O=C(NCCNC(=O)C1CC2CCC1C2)C1CC2CCC1C2 (stereo not drawn)	-7.6	-0.3	1.17	1.1	1	-0.309
Cc1nc2ccc(S(=O)(=O)Nc3cccc(-c4nc5cccnc5s4)c3)cc2s1	/	/	0.577	/	/	/
Cc1[nH]n(-c2ccccc2)c(=O)c1Sc1ccc(Cl)cc1	85.8*	51.5*	1.81	0.1	0.5	/
CCCCC1CCC(C(=O)Nc2c(C)n(C)n(-c3ccccc3)c2=O)CC1 (stereo not drawn)	/	/	/	/	/	-0.578
CCCCOc1c(Cl)cc(CNC(C)(C)CO)cc1OCC	-4.6	12.3	0.0639	1	0.9	-0.225
Cc1ccc(OCc2nnc(SCC(=O)Nc3sc(C)c(C)c3C#N)n2C)cc1	1.3	0.7	-2.06	1	1	2.06
Cc1onc(-c2ccccc2)c1C(=O)NCC1CCN(C(=O)c2c(-c3ccccc3)noc2C)CC1	32.2	18.0	0.54	0.7	0.8	/
Cc1nn(C2CCS(=O)(=O)C2)c(Cl)c1/C=C/C(=O)OCC(=O)Nc1ccccc1OC(F)F (stereo not drawn)	69.2*	67.2*	0.706	0.3	0.3	/
O=C(NCCc1ccccc1)C1CCN(S(=O)(=O)c2cccc3nonc23)CC1	-127.9	18.6	-0.148	2.3*	0.8	-0.62
CCOC(=O)CN1C(=O)N[C@@H](CCc2ccccc2)[C@H](C(C)=O)[C@H]1C	/	/	-0.714	/	/	/
COc1cc2ccccc2cc1C(=O)Nc1cccnc1	31.5	43.8	0.705	0.7	0.6	/
COc1ccccc1NC(=O)Cc1noc(CSc2cc(C)c3ccccc3n2)n1	40.0	93.0*	1.23	0.6	0.1	-0.017
Cc1ccccc1NC(=O)CC1S/C(=N/c2nccs2)N(C)C1=O (stereo not drawn)	97.8*	90.0*	0.178	0	0.1	/

Screening results (PubChem BioAssay)
